# ChEMBL document CHEMBL1961873, “Compounds: GSK PKIS; Assays: Nanosyn kinase panel” (2012)
# Assays:
# [1] = target: Sphingosine kinase 1 (Homo sapiens) (UniProt Q9NYA1); conditions: at 1 µM;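 also: mean SPHK1 inhibition value reported from the GSK PKIS kinase panel screen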
# [2] = target: T1, Sphingosine kinase 2 (Homo sapiens) (UniProt Q9NRA0); conditions: at 0.1 µM
# T1 sequence (whole entry): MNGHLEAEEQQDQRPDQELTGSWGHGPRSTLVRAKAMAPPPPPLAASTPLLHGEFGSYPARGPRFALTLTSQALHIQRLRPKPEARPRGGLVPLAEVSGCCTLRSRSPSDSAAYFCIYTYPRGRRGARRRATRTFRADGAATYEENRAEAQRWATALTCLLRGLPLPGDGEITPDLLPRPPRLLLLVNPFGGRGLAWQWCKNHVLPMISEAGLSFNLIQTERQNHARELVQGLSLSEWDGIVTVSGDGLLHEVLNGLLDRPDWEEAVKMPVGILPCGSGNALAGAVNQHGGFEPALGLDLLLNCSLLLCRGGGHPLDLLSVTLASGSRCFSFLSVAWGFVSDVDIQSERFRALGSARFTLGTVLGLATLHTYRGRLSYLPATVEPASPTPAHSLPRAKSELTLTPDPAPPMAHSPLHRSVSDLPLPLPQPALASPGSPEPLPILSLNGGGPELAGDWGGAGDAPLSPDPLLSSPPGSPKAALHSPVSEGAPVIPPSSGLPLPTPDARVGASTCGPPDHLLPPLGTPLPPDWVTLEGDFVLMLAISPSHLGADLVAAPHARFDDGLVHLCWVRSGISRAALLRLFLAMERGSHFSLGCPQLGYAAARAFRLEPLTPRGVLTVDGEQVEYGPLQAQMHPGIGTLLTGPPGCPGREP
# [3] = target: T1, Sphingosine kinase 2 (Homo sapiens); conditions: at 1 µM
# [4] = target: Casein kinase II subunit alpha (Homo sapiens) (UniProt P68400); conditions: at 0.1 µM
# [5] = target: Casein kinase II subunit alpha (Homo sapiens) (UniProt P68400); conditions: at 1 µM
# [6] = target: T2, Inhibitor of nuclear factor kappa-B kinase subunit alpha (Homo sapiens) (UniProt O15111); conditions: at 0.1 µM
# T2 sequence (whole entry): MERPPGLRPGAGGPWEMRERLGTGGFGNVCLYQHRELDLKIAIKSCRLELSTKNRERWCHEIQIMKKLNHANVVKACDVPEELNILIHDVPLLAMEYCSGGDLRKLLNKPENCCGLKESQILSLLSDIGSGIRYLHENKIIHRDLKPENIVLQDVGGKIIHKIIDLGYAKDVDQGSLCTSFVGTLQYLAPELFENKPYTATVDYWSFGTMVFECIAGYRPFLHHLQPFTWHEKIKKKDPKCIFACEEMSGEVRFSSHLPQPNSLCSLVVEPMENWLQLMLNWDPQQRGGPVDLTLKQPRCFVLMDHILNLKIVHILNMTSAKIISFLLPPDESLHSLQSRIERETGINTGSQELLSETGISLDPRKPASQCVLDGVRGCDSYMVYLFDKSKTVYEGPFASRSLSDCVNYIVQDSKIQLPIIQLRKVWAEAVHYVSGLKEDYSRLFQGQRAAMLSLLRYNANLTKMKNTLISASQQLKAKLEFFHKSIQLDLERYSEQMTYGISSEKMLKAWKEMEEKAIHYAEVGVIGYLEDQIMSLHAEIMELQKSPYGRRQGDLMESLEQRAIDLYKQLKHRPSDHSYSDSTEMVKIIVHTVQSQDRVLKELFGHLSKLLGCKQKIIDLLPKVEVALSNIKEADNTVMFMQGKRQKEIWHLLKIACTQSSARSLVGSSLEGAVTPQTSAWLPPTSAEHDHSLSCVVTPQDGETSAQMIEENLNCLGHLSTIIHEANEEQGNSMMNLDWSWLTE
# [7] = target: T2, Inhibitor of nuclear factor kappa-B kinase subunit alpha (Homo sapiens); conditions: at 1 µM
# [8] = target: T3, Inhibitor of nuclear factor kappa-B kinase subunit beta (Homo sapiens) (UniProt O14920); conditions: at 0.1 µM
# T3 sequence (whole entry): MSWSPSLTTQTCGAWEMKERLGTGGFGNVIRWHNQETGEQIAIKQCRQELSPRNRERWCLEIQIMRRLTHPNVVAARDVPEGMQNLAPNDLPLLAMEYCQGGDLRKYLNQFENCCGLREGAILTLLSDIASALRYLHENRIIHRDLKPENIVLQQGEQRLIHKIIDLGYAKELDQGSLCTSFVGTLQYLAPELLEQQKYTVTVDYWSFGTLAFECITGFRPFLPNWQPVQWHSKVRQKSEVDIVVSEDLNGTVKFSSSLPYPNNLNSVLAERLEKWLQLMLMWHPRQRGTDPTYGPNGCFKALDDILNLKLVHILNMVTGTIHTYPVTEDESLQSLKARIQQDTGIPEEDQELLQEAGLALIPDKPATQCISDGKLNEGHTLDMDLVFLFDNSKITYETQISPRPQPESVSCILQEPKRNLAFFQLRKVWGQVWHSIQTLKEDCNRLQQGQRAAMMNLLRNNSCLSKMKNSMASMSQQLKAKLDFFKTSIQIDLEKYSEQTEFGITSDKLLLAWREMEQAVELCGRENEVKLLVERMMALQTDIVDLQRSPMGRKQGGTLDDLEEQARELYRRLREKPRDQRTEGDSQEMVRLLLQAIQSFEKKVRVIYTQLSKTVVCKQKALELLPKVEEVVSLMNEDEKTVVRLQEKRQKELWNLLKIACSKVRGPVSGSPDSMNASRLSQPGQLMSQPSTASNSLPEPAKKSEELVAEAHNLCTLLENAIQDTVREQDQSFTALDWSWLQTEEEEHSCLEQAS
# [9] = target: T3, Inhibitor of nuclear factor kappa-B kinase subunit beta (Homo sapiens); conditions: at 1 µM
# [10] = target: T4, Inhibitor of nuclear factor kappa-B kinase subunit epsilon (Homo sapiens) (UniProt Q14164); conditions: at 0.1 µM
# T4 sequence (whole entry): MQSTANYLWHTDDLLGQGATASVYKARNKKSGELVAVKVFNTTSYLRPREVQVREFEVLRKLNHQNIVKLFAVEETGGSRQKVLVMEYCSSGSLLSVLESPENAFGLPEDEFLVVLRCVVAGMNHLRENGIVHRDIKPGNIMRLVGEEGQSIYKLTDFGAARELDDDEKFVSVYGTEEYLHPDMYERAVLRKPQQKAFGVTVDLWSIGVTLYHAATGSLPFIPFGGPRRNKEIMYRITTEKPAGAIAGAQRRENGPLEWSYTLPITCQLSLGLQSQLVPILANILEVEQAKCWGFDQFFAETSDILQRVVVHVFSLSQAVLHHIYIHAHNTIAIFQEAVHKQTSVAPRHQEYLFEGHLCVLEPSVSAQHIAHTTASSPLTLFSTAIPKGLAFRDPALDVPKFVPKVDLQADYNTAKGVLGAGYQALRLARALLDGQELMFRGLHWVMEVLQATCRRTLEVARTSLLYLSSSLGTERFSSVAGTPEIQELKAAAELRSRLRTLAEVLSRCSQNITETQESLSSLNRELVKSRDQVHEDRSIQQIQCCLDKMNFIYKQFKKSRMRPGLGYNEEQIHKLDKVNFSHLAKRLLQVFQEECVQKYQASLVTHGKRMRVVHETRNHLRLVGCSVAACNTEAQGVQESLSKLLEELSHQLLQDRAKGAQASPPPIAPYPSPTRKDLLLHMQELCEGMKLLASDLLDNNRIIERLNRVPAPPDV
# [11] = target: T4, Inhibitor of nuclear factor kappa-B kinase subunit epsilon (Homo sapiens); conditions: at 1 µM
# [12] = target: T5, Serine/threonine-protein kinase Nek1 (Homo sapiens) (UniProt Q96PY6); conditions: at 0.1 µM
# T5 sequence (whole entry): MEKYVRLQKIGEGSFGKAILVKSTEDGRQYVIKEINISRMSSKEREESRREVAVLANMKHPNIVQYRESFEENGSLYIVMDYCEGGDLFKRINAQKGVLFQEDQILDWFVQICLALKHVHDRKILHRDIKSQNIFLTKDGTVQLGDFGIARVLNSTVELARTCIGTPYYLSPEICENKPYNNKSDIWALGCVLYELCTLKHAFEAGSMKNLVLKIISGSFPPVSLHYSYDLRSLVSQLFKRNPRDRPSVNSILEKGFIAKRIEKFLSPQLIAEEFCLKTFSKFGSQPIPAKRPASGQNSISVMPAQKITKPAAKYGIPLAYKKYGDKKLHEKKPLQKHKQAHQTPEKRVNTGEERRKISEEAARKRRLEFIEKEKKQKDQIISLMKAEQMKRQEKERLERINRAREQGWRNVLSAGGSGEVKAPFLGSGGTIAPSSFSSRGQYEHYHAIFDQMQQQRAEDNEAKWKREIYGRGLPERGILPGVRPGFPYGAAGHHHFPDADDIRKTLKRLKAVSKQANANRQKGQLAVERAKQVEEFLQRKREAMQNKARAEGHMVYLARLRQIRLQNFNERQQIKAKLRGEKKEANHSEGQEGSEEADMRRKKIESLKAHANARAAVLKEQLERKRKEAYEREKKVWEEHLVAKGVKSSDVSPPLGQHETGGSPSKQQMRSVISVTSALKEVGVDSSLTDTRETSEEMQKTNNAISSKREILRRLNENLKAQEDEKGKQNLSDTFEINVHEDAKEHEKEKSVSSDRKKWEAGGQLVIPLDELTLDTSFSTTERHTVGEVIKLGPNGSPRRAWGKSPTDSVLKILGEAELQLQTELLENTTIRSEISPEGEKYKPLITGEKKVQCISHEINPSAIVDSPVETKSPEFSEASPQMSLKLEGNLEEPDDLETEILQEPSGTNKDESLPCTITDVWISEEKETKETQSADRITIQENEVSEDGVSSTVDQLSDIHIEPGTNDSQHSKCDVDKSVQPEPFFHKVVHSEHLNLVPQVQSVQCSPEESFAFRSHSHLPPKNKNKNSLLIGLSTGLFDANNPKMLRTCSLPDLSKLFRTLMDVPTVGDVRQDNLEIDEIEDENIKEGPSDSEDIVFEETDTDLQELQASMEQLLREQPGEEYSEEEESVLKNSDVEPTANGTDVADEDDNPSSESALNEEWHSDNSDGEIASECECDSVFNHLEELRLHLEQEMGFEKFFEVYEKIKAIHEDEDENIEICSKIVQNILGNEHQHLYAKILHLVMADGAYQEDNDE
# [13] = target: T5, Serine/threonine-protein kinase Nek1 (Homo sapiens); conditions: at 1 µM
# [14] = target: T6, Serine/threonine-protein kinase Nek2 (Homo sapiens) (UniProt P51955); conditions: at 0.1 µM
# T6 sequence (whole entry): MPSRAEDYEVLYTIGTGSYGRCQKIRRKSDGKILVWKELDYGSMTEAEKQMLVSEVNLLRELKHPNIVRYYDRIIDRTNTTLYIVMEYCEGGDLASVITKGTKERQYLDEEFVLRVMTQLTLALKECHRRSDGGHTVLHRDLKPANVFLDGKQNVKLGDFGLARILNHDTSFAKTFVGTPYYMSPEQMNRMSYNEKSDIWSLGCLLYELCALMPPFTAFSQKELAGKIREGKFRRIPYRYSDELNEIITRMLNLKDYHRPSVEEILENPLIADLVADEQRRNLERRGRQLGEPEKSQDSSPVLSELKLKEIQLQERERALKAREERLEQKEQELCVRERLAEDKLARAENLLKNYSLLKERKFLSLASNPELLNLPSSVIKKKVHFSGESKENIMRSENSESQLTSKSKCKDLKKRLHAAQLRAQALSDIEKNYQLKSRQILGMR
# [15] = target: T6, Serine/threonine-protein kinase Nek2 (Homo sapiens); conditions: at 1 µM
# [16] = target: Serine/threonine-protein kinase Nek6 (Homo sapiens) (UniProt Q9HC98); conditions: at 0.1 µM
# [17] = target: Serine/threonine-protein kinase Nek6 (Homo sapiens) (UniProt Q9HC98); conditions: at 1 µM
# [18] = target: Serine/threonine-protein kinase Nek7 (Homo sapiens) (UniProt Q8TDX7); conditions: at 0.1 µM
# [19] = target: Serine/threonine-protein kinase Nek7 (Homo sapiens) (UniProt Q8TDX7); conditions: at 1 µM
# [20] = target: T7, Serine/threonine-protein kinase Nek9 (Homo sapiens) (UniProt Q8TD19); conditions: at 0.1 µM;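 also: reported value is the mean percent inhibition of NEK9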
# T7 sequence (whole entry): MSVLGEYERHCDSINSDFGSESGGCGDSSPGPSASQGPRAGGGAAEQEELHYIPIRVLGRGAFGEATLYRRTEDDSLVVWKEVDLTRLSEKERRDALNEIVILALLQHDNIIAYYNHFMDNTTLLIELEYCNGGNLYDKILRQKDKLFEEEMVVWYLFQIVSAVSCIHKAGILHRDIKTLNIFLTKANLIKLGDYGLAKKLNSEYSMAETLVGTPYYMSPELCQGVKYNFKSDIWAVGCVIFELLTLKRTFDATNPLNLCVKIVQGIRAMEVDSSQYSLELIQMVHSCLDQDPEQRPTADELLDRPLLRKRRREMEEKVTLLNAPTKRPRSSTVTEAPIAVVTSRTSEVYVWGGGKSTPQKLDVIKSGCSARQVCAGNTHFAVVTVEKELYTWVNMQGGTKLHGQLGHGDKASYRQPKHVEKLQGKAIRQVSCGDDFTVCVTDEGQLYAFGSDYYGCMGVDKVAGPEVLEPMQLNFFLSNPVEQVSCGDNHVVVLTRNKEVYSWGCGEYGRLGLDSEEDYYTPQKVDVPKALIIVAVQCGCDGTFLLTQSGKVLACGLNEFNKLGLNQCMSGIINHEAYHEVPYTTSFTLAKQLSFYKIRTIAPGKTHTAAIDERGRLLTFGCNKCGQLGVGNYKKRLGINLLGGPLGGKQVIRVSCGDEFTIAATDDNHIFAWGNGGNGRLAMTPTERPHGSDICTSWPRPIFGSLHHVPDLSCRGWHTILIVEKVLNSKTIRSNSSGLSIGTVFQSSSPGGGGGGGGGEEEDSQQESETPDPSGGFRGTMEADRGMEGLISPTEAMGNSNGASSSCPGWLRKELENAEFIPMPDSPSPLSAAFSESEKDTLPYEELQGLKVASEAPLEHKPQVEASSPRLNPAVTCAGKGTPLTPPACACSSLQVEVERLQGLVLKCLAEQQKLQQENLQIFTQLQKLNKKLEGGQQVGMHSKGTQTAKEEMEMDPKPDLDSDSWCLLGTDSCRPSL
# Casein kinase II subunit alpha (Homo sapiens), sequence (P68400 whole entry, looked up): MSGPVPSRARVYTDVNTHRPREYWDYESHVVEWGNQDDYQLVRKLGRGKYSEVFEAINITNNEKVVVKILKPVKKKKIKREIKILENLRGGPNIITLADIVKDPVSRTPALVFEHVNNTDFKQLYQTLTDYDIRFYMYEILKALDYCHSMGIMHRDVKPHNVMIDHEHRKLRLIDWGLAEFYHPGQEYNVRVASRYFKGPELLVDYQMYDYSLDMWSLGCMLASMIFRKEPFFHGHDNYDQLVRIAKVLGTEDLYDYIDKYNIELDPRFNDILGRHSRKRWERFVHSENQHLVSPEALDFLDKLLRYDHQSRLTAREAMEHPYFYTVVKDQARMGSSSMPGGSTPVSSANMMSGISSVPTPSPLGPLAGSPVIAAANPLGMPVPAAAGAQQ
# Serine/threonine-protein kinase Nek7 (Homo sapiens), sequence (Q8TDX7 whole entry, looked up): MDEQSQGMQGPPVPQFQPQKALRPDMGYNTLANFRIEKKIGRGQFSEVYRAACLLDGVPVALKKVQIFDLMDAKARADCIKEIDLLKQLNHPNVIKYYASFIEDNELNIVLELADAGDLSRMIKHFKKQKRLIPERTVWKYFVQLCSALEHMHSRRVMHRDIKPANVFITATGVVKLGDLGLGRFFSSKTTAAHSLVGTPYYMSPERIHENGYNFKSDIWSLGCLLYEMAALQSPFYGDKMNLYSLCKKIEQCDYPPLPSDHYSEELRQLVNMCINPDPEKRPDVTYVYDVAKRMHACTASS
# Serine/threonine-protein kinase Nek6 (Homo sapiens), sequence (Q9HC98 whole entry): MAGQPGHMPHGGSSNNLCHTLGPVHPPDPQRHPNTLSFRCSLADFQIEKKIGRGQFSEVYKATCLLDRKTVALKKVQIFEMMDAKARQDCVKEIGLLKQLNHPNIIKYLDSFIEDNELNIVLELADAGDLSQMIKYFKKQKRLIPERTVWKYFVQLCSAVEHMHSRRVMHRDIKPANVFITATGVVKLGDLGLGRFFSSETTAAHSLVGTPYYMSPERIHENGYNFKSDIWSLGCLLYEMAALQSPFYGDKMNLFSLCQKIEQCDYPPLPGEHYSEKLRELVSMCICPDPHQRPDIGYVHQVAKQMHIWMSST
# Sphingosine kinase 1 (Homo sapiens), sequence (Q9NYA1 whole entry): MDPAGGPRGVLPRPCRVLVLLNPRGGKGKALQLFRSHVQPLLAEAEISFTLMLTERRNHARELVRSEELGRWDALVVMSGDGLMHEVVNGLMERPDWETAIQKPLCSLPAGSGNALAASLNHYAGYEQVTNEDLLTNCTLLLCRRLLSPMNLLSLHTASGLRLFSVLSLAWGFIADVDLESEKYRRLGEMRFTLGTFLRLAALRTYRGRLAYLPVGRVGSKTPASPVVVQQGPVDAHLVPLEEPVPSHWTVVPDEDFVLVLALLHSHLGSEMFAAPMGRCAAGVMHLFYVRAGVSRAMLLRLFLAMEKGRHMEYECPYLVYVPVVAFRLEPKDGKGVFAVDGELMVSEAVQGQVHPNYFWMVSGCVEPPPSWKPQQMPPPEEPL
smiles,measurement,setting,value
CC(C)c1ccc(Nc2nccc(-c3cnn4ncccc34)n2)cc1,inhibition,[1],7.28%
same,inhibition,[2],0.26%
same,inhibition,[3],-0.48%
same,inhibition,[4],10.7%
same,inhibition,[5],43.4%
same,inhibition,[6],18.7%
same,inhibition,[7],64.1%
same,inhibition,[8],7.7%
same,inhibition,[9],23%
same,inhibition,[10],4.12%
same,inhibition,[11],7.95%
same,inhibition,[12],3.1%
same,inhibition,[13],13.5%
same,inhibition,[14],3.86%
same,inhibition,[15],8.45%
same,inhibition,[16],1.7%
same,inhibition,[17],3.3%
same,inhibition,[18],3.35%
same,inhibition,[19],4.87%
same,inhibition,[20],11.3%
